Screening results deposited in PubChem by National Center for Advancing Translational Sciences (NCATS).
Hits are enriched below; roughly 12% of the tested compounds scored in any of these assays.
PLK1 PBD block – qHTS for Inhibitors of PLK1-PDB (polo-like kinase 1 - polo-box domain): Primary Screen. Plk1 PBD binding of FITC phosphopeptide, fluorescence polarization. Potency, µM, for inactives: max response, negative = inhibition, hits mostly inhibitors. hit rate 2.8% among 360,000. AID 720504, 2013; also: series mostly up to about 57 µM; % is scaled to controls: 0 for no effect and ±100 for the full control effect; nearly all actives have a fitted effect of over 65% in size
HP1b chromo inh – HTS for Inhibitors of HP1-beta Chromodomain Interactions with Methylated Histone Tails | AlphaScreen HP1-beta / biotin-H3K9me3 peptide binding | Chromobox protein homolog 1 (Homo sapiens), P83916 | AID 540317, 2011 | Potency, µM (doses to about 114 µM), for the others: at the highest dose activity change, negative = inhibition, hits mostly inhibitors | hit rate 0.56% among 390,000; also: nearly all actives have a fitted effect of over 70% in size
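Compound inhibition of the preformed complex between 50 nM HP1-beta and 50 nM biotinylated H3K9me3 peptide was read by AlphaScreen. Buffer was PBS pH 7.4 with 0.01% Tween-20. Incubations ran 30 min at room temperature, with 10 ug/mL donor/acceptor beads.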
BAZ2B inh – qHTS Assay for Inhibitors of BAZ2B | AlphaScreen BAZ2B-H3K14Ac peptide displacement | Potency, µM (doses to about 114 µM), without a hit: at the highest dose activity change, negative = inhibition, actives largely listed as inhibitors | hit rate 4.4% among 360,000 | AID 504333, 2011; also: % is scaled to controls: 0 for no effect and ±100 for the full control effect; nearly all actives have a fitted effect of over 60% in size
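BAZ2B 50 nM plus b-H3(5-23)K14Ac 50 nM, PBS pH 7.4/0.01% Tween-20, 30 min RT; compound added (max 110 uM), 30 min RT; streptavidin donor/Ni-chelate acceptor beads 10 ug/mL final, 20 min dark; AlphaScreen read.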
Sfp inh – qHTS Assay for Inhibitors of Bacillus subtilis Sfp phosphopantetheinyl transferase (PPTase). 4'-phosphopantetheinyl transferase ffp (Bacillus subtilis), Q9F4F7. Biochemical Sfp PPTase activity, qHTS. Potency, µM, without a hit: largest response in the series, negative = inhibition, actives largely listed as inhibitors. hit rate 3.5% among 310,000. AID 1490, 2009;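 also: the enzyme is Sfp with the accession as filed and its product quenches rhodamine fluorescence; 0% = enzyme reaction without inhibitor and -100% = no enzyme wells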
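Sfp 15 nM + cpd, 15 min RT; start w/ rhodamine-CoA 5 uM, BHQ-2-YbbR 12.5 uM (final); 50 mM Hepes pH 7.6, 10 mM MgCl2, 0.01% NP-40, 0.01% BSA; read 525/598 nm at 0 and 30 min.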
G9a block – qHTS Assay for Inhibitors of Histone Lysine Methyltransferase G9a; AID 504332, 2011; Histone-lysine N-methyltransferase EHMT2 (Homo sapiens), Q96KQ7; G9a H3K9 monomethylation, AlphaScreen, 2 h; Potency, µM (highest dose often 102 µM), for inactives: at the top dose activity, negative = inhibition, actives largely listed as inhibitors; hit rate 8.8% among 350,000; also: % is scaled to controls: 0 for no effect and ±100 for the full control effect; nearly all actives have a fitted effect of over 75% in size
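G9a (20 nM) was preincubated 15 min with compound, then reacted 2 h at room temperature with 500 nM biotin-H3K9 peptide and 20 µM SAM. Monomethyl-H3K9 detected by AlphaScreen using anti-H3K9me1 antibody.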
JMJD2A Tudor inh – qHTS Assay for Inhibitors of JMJD2A-Tudor Domain; AlphaScreen JMJD2A-Tudor / H3K4me3 peptide binding; hit rate 4.4% among 390,000; Lysine-specific demethylase 4A (Homo sapiens), O75164; Potency, µM (titrated, usually from 114 µM), for the others: at the top dose activity change, negative = inhibition, hits mostly inhibitors; also: % is scaled to controls: 0 for no effect and ±100 for the full control effect; nearly all actives have a fitted effect of over 50% in size
Numbers without * were called inactive; ? = inconclusive; . = no result given; [ ] = dose if it differs, or a comment. Calls follow the shape of the dose curve; as a rule, active = well fitted curve in the direction sought with a large enough effect; inconclusive = small, poorly fitted or top-dose-only effect, or another doubt; inactive = no such curve, though single readings can be large; an effect the other way counts as inactive or inconclusive. Potency is read from the fitted curve at half-maximal effect.

SMILES | PLK1 PBD block | HP1b chromo inh | BAZ2B inh | Sfp inh | G9a block | JMJD2A Tudor inh
COn1c2c(c3c4no[n+]([O-])c4ccc31)CCCC2 | 0% | 11% | -28% | 11% | -16% | -15%
CCN1C=C(Cc2ccccc2C)C2=C(C1)C(c1ccccc1C)C(C#N)=C(N)O2 (stereo unspecified) | -5% | ? | 45µM* | -26% | 14µM* | 56µM*
Cc1ccc2c(=O)cc(C(=O)Nc3cccc(Cl)c3C)oc2c1C | . | 52% | -1% | . | 4%[59 µM] | -10%
CC(C)C(=O)Nc1nc(-c2ccc([N+](=O)[O-])cc2)cs1 | -8% | 9% | -17% | 12% | 2%[59 µM] | -19%
CCCCn1c(-c2ccccc2)cnc1SCC(=O)NCCc1ccc(OC)c(OC)c1 | -6% | ? | 45µM* | 5% | ? | 56µM*
Cc1ccc(NC(=O)c2cc3nc(-c4ccc5c(c4)OCO5)cc(C(F)(F)F)n3n2)cc1Cl | . | 34% | -15% | . | 8%[59 µM] | 2%
CC(C)Cn1nnnc1S(=O)(=O)CCc1ccccc1 | . | . | . | 21% | . | .
O=C1C(=O)N(CCCc2ccccc2)c2ccccc21 | -14% | -6% | 8%[0.457 µM] | 8% | . | -24%
COc1ccc(/C=N/NC(=O)/C(=C/c2ccccc2)CCO)cc1 | 27µM* | 1% | -1% | 3% | 37%[59 µM] | 79µM*
CCC(=O)Nc1ccc(Nc2ccccc2)cc1 | -6% | 15% | -34% | 18% | 50µM* | -24%
CCCOC(=O)c1c(NC(=O)/C=C/c2cnn(C)c2C)sc(C(=O)OCC)c1C | 0% | 7% | 5% | 2% | -4% | -2%
Cc1ccc(NC(=O)CSc2nnc(-c3ccco3)o2)cc1 | -3% | 30% | -9% | 10% | 5%[59 µM] | 1%
CCOC(=O)c1[nH]cc(-c2ccccc2)c1N1CCOCC1 | 5.3µM* | ? | -35% | -101% | ? | ?
O=C(NCCc1ccc(Cl)cc1)c1ccc(CS(=O)Cc2cccc(Cl)c2)o1 (stereo unspecified) | . | 19% | ? | . | -25%[59 µM] | -16%
Cc1cc(C=O)c(C)n1-c1ccc(Cl)c(C(=O)O)c1 | 11µM* | 40µM* | 25µM* | -9% | 13µM* | 20µM*
COc1ccccc1NC(=S)N(CCCN1CCOCC1)Cc1cn(C)c2ccccc12 | ? | -7% | ? | -6% | ? | ?
Cc1ccc(S(=O)(=O)NC(C)C(=O)N2CCOCCOCCOCCOCC2)cc1 (stereo unspecified) | 0% | 36% | 6% | 29% | 40µM* | 11%
CC(C)CC(=O)NNC(=S)Nc1ccc(S(N)(=O)=O)cc1 | 24µM* | -3% | -35% | 20µM* | 5.6µM* | 2%
S=C(NCCN1CCOCC1)Nc1ccc(Nc2ccccc2)cc1 | -11% | ? | ? | -2% | . | -30%
Cc1cc(C(=O)NC(C)CCC(C)C)c2ccccc2n1 (stereo unspecified) | 1% | 38% | 11% | 7% | 45µM* | -14%
CCc1ccccc1NC(=S)Nn1cnnc1 | . | . | -26% | 35µM* | 10µM* | .
CC(C)C(=O)Nc1ccccc1-c1nc2ccccc2[nH]c1=O | -3% | 19% | -19% | 12% | ? | -14%
Nc1ncnc2oc(-c3ccco3)c(-c3ccco3)c12 | ? | -33% | 56µM* | 20µM* | 5.6µM* | 56µM*
O=C(CSc1nc2c([nH]c3ccccc32)c(=O)n1-c1cccc(C(F)(F)F)c1)N1CCc2ccccc21 | . | 16%[57 µM] | 9% | . | 7%[59 µM] | -5%
Cc1ccc(NS(=O)(=O)c2ccc3c(c2)CCC(=O)N3)cc1F | . | . | . | . | . | -26%
